Measured values reported in the supplement of paper PMC7156485.
Counter-ions that a name gives are not always drawn. ± gives the standard deviation of the averaged measurements.

Assays:
Conditions in all cases: concentration: 10 µM; 24 h
HCC1569 [1] = test: cell number relative to DMSO (% of DMSO); higher = more cells (less growth inhibition / toxicity)
Summary of the method: (§1)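 Six fields per well were imaged at ×10 after the cells were fixed in 3.7% formaldehyde and stained with a rabbit anti-H1.0 antibody, an AlexaFluor 647 secondary and DAPI. The HCC1569 and TDF cells had been plated at 800 per well in 384-well plates (RPMI, 10% FBS) and treated in triplicate with compounds at 10 µM for 24 h at 37 °C. The values are the median of replicates of H1.0 nuclear intensity or cell number, as percent of the plate control. Smoothing for positional effects was applied to HCC1569 data.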

TDF [2] = test: as above
Summary of the method: as §1

TDF [3] = test: H1.0 immunofluorescence intensity relative to DMSO (% of DMSO); higher = stronger H1.0 induction, active = 120 or more
Summary of the method: as §1

HCC1569 [4] = test: H1.0 immunofluorescence intensity relative to DMSO (% of DMSO); higher = stronger H1.0 induction, active = 140 or more
Summary of the method: as §1
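Throughout, for H1.0 immunofluorescence intensity relative to DMSO: TDF is a line of transformed human dermal fibroblasts of mesenchymal origin.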
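Throughout, for cell number relative to DMSO: TDF denotes transformed human dermal fibroblasts of mesenchymal origin.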

| Compound | cell number (HCC1569 [1]) | cell number (TDF [2]) | H1.0 immunofluorescence intensity (TDF [3]) | H1.0 immunofluorescence intensity (HCC1569 [4]) |
| --- | --- | --- | --- | --- |
| COc1ccc(C(=O)c2c(C)n(CCN3CCOCC3)c3cc(I)ccc23)cc1 | 85.1 | 82.3 | 108 (inactive) | 128 (inactive) |
| Br.CN1C2CC(OC(=O)C(CO)c3ccccc3)CC1C1OC12 (single isomer, unassigned; (-)) [(-)-Scopolamine hydrobromide] | 100 | 104 | 97.6 (inactive) | 103 (inactive) |
| COc1ccc2c(c1O)-c1cccc3c1C(C2)N(C)CC3.Cl (stereo not drawn) [R(-)-Apocodeine hydrochloride] | 103 | 89.9 | 97.6 (inactive) | 87.5 (inactive) |
| CC1(O)CC23CC(O)C4(O)C(CC(O)C4(C)C)C(C)(O)C2CCC1C3O (configuration not stated) [Grayanotoxin III] | 99.6 | 102 | 91.9 (inactive) | 88.2 (inactive) |
| COc1cc(C=C(C#N)C#N)cc(O)c1O [Tyrphostin AG 34] | 102 | 97.9 | 96.3 (inactive) | 114 (inactive) |
| Cc1cc(C2CCCN2C)on1 (configuration not stated) | 102 | 102 | 90.2 (inactive) | 88.1 (inactive) |
| CCCCCCC1C(=O)OC(C)C(NC(=O)c2cccc(NC=O)c2O)C(=O)OC(C)C1OC(=O)CC(C)C (configuration not stated) [Antimycin A1] | 73.6 | 66.5 | 113 (inactive) | 136 (inactive) |
| COc1ccc2[nH]c3c(c2c1)CCNC3 [6-Methoxy-1,2,3,4-tetrahydro-9H-pyrido[3,4b] indole] | 106 | 100 | 108 (inactive) | 108 (inactive) |
| CCC1(O)C(=O)OCc2c1cc1n(c2=O)Cc2cc3ccccc3nc2-1 (configuration not stated) [Camptothecin] | 54.2 ± 2.9 | 24 ± 1.1 | 128 (active) | 120 (inactive) |
| C[N+]1([O-])C2CC(OC(=O)C(CO)c3ccccc3)CC1C1OC12 (single isomer, unassigned; (-)) [(-)-Scopolamine N-oxide] | 96.4 | 105 | 99.4 (inactive) | 102 (inactive) |
| Cl.NCC(O)c1cc(O)c(O)cc1F (configuration not stated) [6-Fluoronorepinephrine hydrochloride] | 99.2 | 111 | 89.4 (inactive) | 83.2 (inactive) |
| O=C1NCN(c2ccccc2)C12CCN(CC1COc3ccccc3O1)CC2 (configuration not stated) [Spiroxatrine] | 98.9 | 105 | 101 (inactive) | 97.4 (inactive) |
| COc1ccc2[nH]cc(CCN)c2c1.Cl [O-Methylserotonin hydrochloride] | 96.9 | 97.6 | 89.1 (inactive) | 106 (inactive) |
| Cc1nc(-c2ccc(-c3ccc(C(=O)N4CCc5cc6c(cc54)C4(CCN(C)CC4)CO6)cc3)c(C)c2)no1.Cl | 70.1 | 94.7 | 114 (inactive) | 150 (active) |
| CCC1(c2ccc(N)cc2)CCC(=O)NC1=O (racemic) [DL-Aminoglutethimide] | 109 | 102 | 93.1 (inactive) | 109 (inactive) |
| CC(O)C(C)OC(=O)C1CC2c3cccc4c3c(cn4C(C)C)CC2N(C)C1.O=C(O)C=CC(=O)O (configuration not stated) [LY-53,857 maleate] | 107 | 107 | 96.5 (inactive) | 90.5 (inactive) |
| CC1=CC2c3cccc4[nH]cc(c34)CC2N(C)C1 (configuration not stated) [Agroclavine] | 100 | 103 | 95.3 (inactive) | 98.1 (inactive) |
| Cl.Oc1ccc2c3c1OC1C(O)CCC4(O)C(C2)N(CC2CCC2)CCC314 (configuration not stated) [Nalbuphine hydrochloride] | 105 | 104 | 92.6 (inactive) | 88.2 (inactive) |
| COc1ccc(OC)c(C(O)C(C)N)c1.Cl (configuration not stated) [Methoxamine hydrochloride] | 101 | 106 | 95.2 (inactive) | 94.3 (inactive) |

| Compound | cell number (HCC1569 [1]) | cell number (TDF [2]) | H1.0 immunofluorescence intensity (TDF [3]) | H1.0 immunofluorescence intensity (HCC1569 [4]) |
| --- | --- | --- | --- | --- |
| COc1ccc2c3c1OC1C(=O)CCC4(O)C(C2)N(CC2CC2)CCC314.Cl (single isomer, unassigned; (-)) [(-)-3-Methoxynaltrexone hydrochloride] | 104 | 109 | 88.4 (inactive) | 86.7 (inactive) |
| COc1ccc2c(c1)=NC1=C(C)NCCC=21 [Harmaline] | 99.3 | 103 | 97.5 (inactive) | 93.9 (inactive) |
| COCC1OC(=O)c2coc3c2C1(C)C1=C(C3=O)C2CCC(=O)C2(C)CC1OC(C)=O (configuration not stated) [Wortmannin] | 43.3 | 91.8 | 90.9 (inactive) | 140 (inactive) |
| CCC1CN2CCc3cc(OC)c(OC)cc3C2CC1CC1NCCc2cc(OC)c(OC)cc21.Cl.Cl (configuration not stated) [Emetine dihydrochloride hydrate] | 57.5 | 20.6 | 114 (inactive) | 99 (inactive) |
| CC1CCC2(NC1)OC1CC3C4CCC5CC(O)CCC5(C)C4CCC3(C)C1C2C (configuration not stated) [Tomatidine] | 104 | 102 | 99.2 (inactive) | 83.5 (inactive) |
| CC1=CC(=O)c2c(O)cccc2C1=O [Plumbagin] | 39 | 46.8 | 109 (inactive) | 326 (active) |
| CC(CCc1ccccc1)NC(C)C(O)c1ccc(O)cc1.Cl (configuration not stated) [Nylidrin hydrochloride] | 102 | 109 | 92.4 (inactive) | 96.5 (inactive) |
| NC(=O)CN1CC(O)CC1=O (configuration not stated) [Oxiracetam] | 101 | 111 | 89.7 (inactive) | 95.4 (inactive) |
| CCCN1CCCC2Cc3[nH]ncc3CC21 (racemic) | 99.6 | 96.7 | 100 (inactive) | 106 (inactive) |
| CN1C2CC(=O)CC1C(O)C2 (configuration not stated) [6-Hydroxytropinone] | 103 | 111 | 88.5 (inactive) | 89.2 (inactive) |
| CC(C)C1(NC(=O)C2C=C3c4cccc5[nH]cc(c45)CC3N(C)C2)OC2(O)C3CCCN3C(=O)C(Cc3ccccc3)N2C1=O (configuration not stated) [Ergocristine] | 102 | 109 | 92.8 (inactive) | 90.3 (inactive) |
| CCN(C)C(=O)Oc1cccc([C@H](C)N(C)C)c1.O=C(O)C(O)C(O)C(=O)O | 98.4 | 98.9 | 106 (inactive) | 96.1 (inactive) |
| CC(C)(C)c1cc(C=C(C#N)C#N)cc(C(C)(C)C)c1O [Tyrphostin A9] | 54.6 | 47 | 117 (inactive) | 87.7 (inactive) |
| CCCN1CCCC2Cc3[nH]ncc3CC21.Cl (single isomer, unassigned; (-)) [(-)-Quinpirole hydrochloride] | 99.3 | 101 | 87.5 (inactive) | 100 (inactive) |
| CC1CCC2N(C1)CC1C3CC4C(CC(=O)C5CC(O)CCC54C)C3CCC1C2(C)O (configuration not stated) [Imperialine] | 102 | 88.5 | 97.1 (inactive) | 92.1 (inactive) |
| CCCCCC(C=CC=CCCCCCCCCCC(=O)O)OO (configuration not stated) | 111 | 92.8 | 94.4 (inactive) | 103 (inactive) |
| NC(CCCCCP(=O)(O)O)C(=O)O (racemic) | 102 | 105 | 96.9 (inactive) | 98.4 (inactive) |
| CCC(C)C=C(C)C=CC1=CC2=C(Cl)C(=O)C(C)(OC(C)=O)C(=O)C2=CO1 (configuration not stated) [Sclerotiorin] | 97.9 | 96.1 | 95.7 (inactive) | 95.1 (inactive) |
| S=C(NC1CCCCC1)N1CCC(c2cnc[nH]2)CC1 [Thioperamide maleate] | 104 | 100 | 99.8 (inactive) | 94.7 (inactive) |
